Reference: the supplement of paper PMC7411640
Structures can show the parent of a compound that is named as a salt.

Tested on: MDA-MB-468
Assay: phospho-S6 immunofluorescence (DAPI-normalised), per-plate z-score; higher = higher phospho-S6 signal (less pathway suppression)
Conditions: 24 h
Procedure: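 GPCR-targeted compound library (MedChemExpress HY-L006) tested on MDA-MB-468 PTEN-null TNBC cells in 384-well plates at 0.1, 1 or 10 uM, combined with vehicle, GDC0941 450 nM or lapatinib 1 uM, for 24 h. Phospho-S6 (S240/244) immunofluorescence normalised to DAPI and expressed as a per-plate z-score; values are the mean of biological triplicates.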

Row | Structure (SMILES) | phospho-S6 immunofluorescence (z-score) (co-treatment: GDC0941 450 nM) | phospho-S6 immunofluorescence (z-score) (co-treatment: lapatinib 1 uM) | phospho-S6 immunofluorescence (z-score) (co-treatment: vehicle)
1 | COc1ccccc1N1CCN(CCN(C(=O)C2CCCCC2)c2ccccn2)CC1 (compound 10 µM) | -0.49 | 0.26 | -0.79
2 | CC(C)NC[C@H](O)COc1ccc(CCOCC2CC2)cc1 [Levobetaxolol (hydrochloride)] (compound 10 µM) | -0.39 | -0.2 | -0.19
3 | CN(C)CCc1c[nH]c2ccc(Cn3cncn3)cc12 [Rizatriptan (benzoate)] (compound 10 µM) | -1.62 | 0.19 | -1.1
4 | Cn1c(=O)c2c(ncn2CC(O)CO)n(C)c1=O (centres undefined) [Diphylline] (compound 10 µM) | -0.54 | -0.14 | -0.15
5 | C[N+]1(C)[C@@H]2CC[C@H]1C[C@@H](OC(=O)C(O)c1ccccc1)C2 (some centres undefined) [Homatropine (methylbromide)] (compound 10 µM) | 0.87 | 1.2 | 1.2
6 | CC1=C(C)C(=O)C(C(CCCCCC(=O)O)c2ccccc2)=C(C)C1=O (centres undefined) [Seratrodast] (compound 10 µM) | 1.01 | 1.15 | 0.08
7 | O=c1n(CCCN2CCN(c3cccc(Cl)c3)CC2)nc2ccccn12 [Trazodone (hydrochloride)] (compound 10 µM) | 0.41 | 0.08 | -0.51
8 | CN1[C@@H]2CC[C@H]1C[C@@H](OC(=O)c1c[nH]c3ccccc13)C2 [Tropisetron] (compound 10 µM) | 0.73 | 1.44 | 0.31
9 | NC(=O)C(c1ccccc1)(c1ccccc1)[C@@H]1CCN(CCc2ccc3c(c2)CCO3)C1 [Darifenacin (hydrobromide)] (compound 10 µM) | -1.6 | -1.5 | 0.03
10 | CN(C)CCN(Cc1ccccc1)c1ccccn1 [Tripelennamine (hydrochloride)] (compound 10 µM) | -0.07 | -0.31 | -0.41
11 | Cc1c(C(=O)NN2CCCCC2)nn(-c2ccc(Cl)cc2Cl)c1-c1ccc(Cl)cc1 [Rimonabant (Hydrochloride)] (compound 10 µM) | -3.49 | -4.25 | -5.97
12 | CN1CCN(CCCN2c3ccccc3Sc3ccc(C(F)(F)F)cc32)CC1 [Trifluoperazine (dihydrochloride)] (compound 10 µM) | -4.47 | -5.54 | -4.02
13 | CCCCC[C@H](O)/C=C/[C@@H]1[C@@H](C/C=C\CCCC(=O)O)[C@@H](O)C[C@H]1O [Dinoprost (tromethamine salt)] (compound 10 µM) | -0.07 | -0.14 | 0.98
14 | CC[C@H](C)[C@@H]1NC(=O)[C@H](Cc2ccc(OC)cc2)NC(=O)CCCSC[C@@H](C(=O)N2CCC[C@H]2C(=O)N[C@@H](CC(C)C)C(=O)NCC(N)=O)NC(=O)[C@H](CC(N)=O)NC(=O)[C@H](CCC(N)=O)NC1=O [Carbetocin] (compound 10 µM) | 0.31 | -0.07 | 0.3
15 | Cc1cc(OCCCS(C)(=O)=O)cc(C)c1-c1cccc(COc2ccc3c(c2)OC[C@H]3CC(=O)O)c1 (compound 10 µM) | -1.06 | 0.1 | -0.32
16 | CNC(=O)[C@H]1O[C@@H](n2cnc3c(NCc4cccc(I)c4)nc(Cl)nc32)[C@H](O)[C@@H]1O (compound 10 µM) | -1.27 | -1.18 | -2.34
17 | CCNC(=O)[C@H]1O[C@@H](n2cnc3c(N)nc(NCCc4ccc(CCC(=O)O)cc4)nc32)[C@H](O)[C@@H]1O (compound 10 µM) | 0.05 | 1.28 | -0.14
18 | CC1CCN(CC[C@H]2CCCN2S(=O)(=O)c2cccc(O)c2)CC1 (compound 10 µM) | 0.86 | 0.2 | 0.48
19 | CCCCCCOc1nsnc1C1=CCCN(C)C1 [Xanomeline (oxalate)] (compound 10 µM) | -0.72 | -0.5 | 1.16
20 | O=C1O[C@]2(CC[C@H](C(=O)Nc3ccn(-c4ccccc4F)n3)CC2)c2cnccc21 (compound 10 µM) | 0.73 | -0.47 | 0.3
21 | OC(CCN1CCCCC1)(c1ccccc1)C1CCCCC1 (centres undefined) [Trihexyphenidyl (hydrochloride)] (compound 10 µM) | -0.3 | -0.52 | 0.56
22 | COc1cc2nc(N(C)CCCNC(=O)C3CCCO3)nc(N)c2cc1OC (centres undefined) [Alfuzosin] (compound 10 µM) | 0.81 | 0.71 | -0.19
23 | O=C1NCCN1CCN1CCC(c2cn(-c3ccc(F)cc3)c3ccc(Cl)cc23)CC1 [Sertindole] (compound 10 µM) | -4.7 | -6.25 | -4.35
